“And” between values parts separate entries of the source, which are not always exact repeats. Identical values can stand only once. Records with an inconclusive call do not appear. Where a call stands in place of a potency, no number is given. The source made the active and inactive calls. Unless noted, the call rests on the fitted dose curve; in most records, active means well fitted curve in the direction sought with a large enough effect in the repeat runs; inconclusive means weak or mixed curves; inactive means no such curve, though single readings can be large; an effect the other way counts as inactive or inconclusive.
Columns and labels:
[1] = qHTS assay for identifying genotoxic compounds that show differential cytotoxicity against isogenic chicken DT40 cell lines with known DNA damage response pathways - wild type cell line (AID 743012); further: nearly all actives have a fitted effect of over 60% in size; further: potency means the concentration at half of the fitted maximal effect
Outline: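 First, wild type DT40 cells were plated at 300 per well and equilibrated about 0.5 h at 37 C/5% CO2. Next, compounds in DMSO were added and exposure lasted 40 h. Finally, CellTiter-Glo was added for 30 min at room temperature and luminescence recorded.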

[2] = qHTS assay for identifying genotoxic compounds that show differential cytotoxicity against isogenic chicken DT40 cell lines with known DNA damage response pathways - Rev3 mutant cell line (AID 743014); further: nearly all actives have a fitted effect of over 55% in size; further: potency means the concentration at half of the fitted maximal effect
[3] = qHTS assay for identifying genotoxic compounds that show differential cytotoxicity against isogenic chicken DT40 cell lines with known DNA damage response pathways - Rad54/Ku70 mutant cell line (AID 743015); further: nearly all actives have a fitted effect of over 60% in size; further: potency means the concentration at half of the fitted maximal effect
[4] = qHTS assay to identify small molecule antagonists of the androgen receptor (AR) signaling pathway - cell viability counter screen (AID 743033; further: nearly all actives have a fitted effect of over 45% in size; further: potency means the concentration at half of the fitted maximal effect)
[5] = target: Androgen receptor (Homo sapiens) (UniProt P10275); assay: qHTS assay to identify small molecule antagonists of the androgen receptor (AR) signaling pathway (AID 743035; active means well fitted inhibition curve with a large enough effect in the signal ratio in the repeat runs, not every such curve was filed as active; the % refers to the signal ratio; further: potency means the concentration at half of the fitted maximal effect)
Outline: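 Beta-lactamase FRET read (2 h RT incubation with LiveBLAzer B/G) following 16 h of compound plus R1881 treatment of AR-UAS-bla HEK293 cells, which had been pre-incubated 4 h at 37C.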

[6] = target: Androgen receptor (Homo sapiens) (UniProt P10275); assay: qHTS assay to identify small molecule agonists of the androgen receptor (AR) signaling pathway using the MDA cell line (AID 743040; further: nearly all actives have a fitted effect of over 20% in size; further: potency means the concentration at half of the fitted maximal effect)
Outline: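 Cells plated, 5 h at 37C/0% CO2; compound or DMSO pinned; 16 h at 37C; ONE-Glo added; luminescence measured after 30 min at room temperature. Reporter line: MDA-kb2 with MMTV-luciferase responsive to AR and GR.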

[7] = qHTS assay to identify small molecule antagonists of the androgen receptor (AR) signaling pathway using the MDA cell line - cell viability counter screen (AID 743041; further: nearly all actives have a fitted effect of over 45% in size; further: potency means the concentration at half of the fitted maximal effect)
Outline: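 Cells were plated at 3,000 per well and left 5 h. Compounds in DMSO were then pinned in, followed by R1881. After 16 h at 37C, CellTiter-Fluor fluorescence gave viability.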

[8] = target: Androgen receptor (Homo sapiens) (UniProt P10275); assay: qHTS assay to identify small molecule antagonists of the androgen receptor (AR) signaling pathway using the MDA cell line (AID 743042; further: nearly all actives have a fitted effect of over 55% in size; further: potency means the concentration at half of the fitted maximal effect)
Outline: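 Antagonist mode: compounds plus R1881 agonist added to MDA-kb2 AR-luc cells, incubated 16 h at 37C. Luciferase reporter luminescence quantified, with multiplexed CellTiter-Fluor readout for cell viability.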

[9] = target: Androgen receptor (Homo sapiens) (UniProt P10275); assay: qHTS assay to identify small molecule agonists of the androgen receptor (AR) signaling pathway (AID 743036; active means well fitted activation curve with a large enough effect in the signal ratio in the repeat runs, with a control signal flat, not every such curve was filed as active; the % refers to the signal ratio)
Outline: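 Fluorescence from a beta-lactamase FRET substrate served as read-out in AR-UAS-bla GripTite HEK293 cells. Cells were treated with DMSO-dissolved compounds for 16 h at 37C, then with LiveBLAzer B/G substrate for 2 h at room temperature.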

Androgen receptor (Homo sapiens), sequence (P10275 whole entry, looked up): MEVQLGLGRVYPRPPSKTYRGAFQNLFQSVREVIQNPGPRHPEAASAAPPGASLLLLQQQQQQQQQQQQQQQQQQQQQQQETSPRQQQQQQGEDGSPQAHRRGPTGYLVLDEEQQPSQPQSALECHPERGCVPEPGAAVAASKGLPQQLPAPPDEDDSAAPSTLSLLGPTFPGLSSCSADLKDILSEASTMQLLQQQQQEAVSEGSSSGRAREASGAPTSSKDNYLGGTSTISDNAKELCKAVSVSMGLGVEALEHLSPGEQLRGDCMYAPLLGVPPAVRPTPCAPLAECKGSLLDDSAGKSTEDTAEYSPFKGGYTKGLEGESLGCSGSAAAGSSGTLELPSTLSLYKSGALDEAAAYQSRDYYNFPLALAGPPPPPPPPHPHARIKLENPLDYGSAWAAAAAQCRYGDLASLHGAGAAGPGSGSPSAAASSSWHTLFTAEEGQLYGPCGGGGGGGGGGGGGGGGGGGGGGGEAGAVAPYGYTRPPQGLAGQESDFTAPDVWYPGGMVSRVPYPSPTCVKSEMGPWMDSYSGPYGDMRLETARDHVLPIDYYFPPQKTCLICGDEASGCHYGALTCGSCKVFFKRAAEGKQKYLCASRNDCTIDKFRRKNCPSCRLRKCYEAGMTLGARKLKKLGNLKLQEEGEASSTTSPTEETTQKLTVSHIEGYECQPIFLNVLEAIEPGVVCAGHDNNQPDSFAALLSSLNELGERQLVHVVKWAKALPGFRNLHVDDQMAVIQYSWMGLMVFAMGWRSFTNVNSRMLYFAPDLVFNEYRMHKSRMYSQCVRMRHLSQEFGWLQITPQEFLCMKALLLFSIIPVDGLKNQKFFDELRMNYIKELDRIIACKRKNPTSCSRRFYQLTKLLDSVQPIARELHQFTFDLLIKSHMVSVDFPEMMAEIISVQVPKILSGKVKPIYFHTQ

| Compound | Potency [1] | Potency [2] | Potency [3] | Potency [4] | Potency [5] | Potency [6] | Potency [7] | Potency [8] | Potency [9] |
| --- | --- | --- | --- | --- | --- | --- | --- | --- | --- |
| N=C1C=CC(=C(c2ccc(N)cc2)c2ccc(N)cc2)C=C1 | 9.69 µM (active) | 6.86 µM (active) | 7.7 µM (active) | 15.5 µM (active) | 2.19 µM (active) | inactive | 15.4 µM (active) | 2.43 µM (active) | – |
| COc1ccc(-c2ccc3cc(C(=O)O)ccc3c2)cc1C12CC3CC(CC(C3)C1)C2 | inactive | inactive | inactive | inactive | – | – | inactive | – | – |
| C[C@@H]1C[C@H]2[C@@H]3CCC4=CC(=O)C=C[C@]4(C)[C@@]3(Cl)[C@@H](O)C[C@]2(C)[C@@]1(OC(=O)c1ccco1)C(=O)CCl | 12.7 µM (active) | – | – | inactive | – | 0.0009 µM (active) | – | inactive | – |
| O=C(N/N=C/c1ccccc1O)c1ccncc1 | 4.22 µM (active) | 2.98 µM (active) | 5.96 µM (active) | – | – | – | inactive | – | – |
| CCCCN(CCCC)C(=O)N(CCCC)CCCC | – | inactive | inactive | inactive | – | – | inactive | – | – |
| CCCCCCCCOC(=O)c1ccc(O)cc1 | – | 60.9 µM (active) | – | inactive | – | – | inactive | – | – |
| CN(C)[C@@H]1C(=O)C(C(N)=O)=C(O)[C@@]2(O)C(=O)C3=C(O)c4c(O)ccc(Cl)c4[C@@H](O)[C@H]3C[C@@H]12 | inactive | – | inactive | inactive | – | – | inactive | – | – |
| OCCN(CCO)c1nc(N2CCCCC2)c2nc(N(CCO)CCO)nc(N3CCCCC3)c2n1 | 11.9 µM (active) | 9.44 µM (active) | – | inactive | – | inactive | – | inactive | – |
| CCCCCCCCCOC(=O)c1ccc(O)cc1 | – | 19.1 µM (active) | 19.1 µM (active) | – | 24.2 µM (active) | inactive | – | – | – |
| c1cc(C(c2ccc(OCC3CO3)cc2)c2ccc(OCC3CO3)cc2)ccc1OCC1CO1 (stereo not given) | 24.3 µM (active) | 0.969 µM (active) | 13.7 µM (active) | – | – | inactive | inactive | – | – |
| CCCCN(CCCC)c1ccc(C(=O)c2ccccc2C(=O)O)c(O)c1 | – | inactive | – | inactive | 39.3 µM (active) | inactive | inactive | – | – |
| O=C(Nc1cccc(C(F)(F)F)c1)c1cc(Br)cc(Br)c1O | 5.31 µM (active) and 6.11 µM (active) | 5.96 µM (active) and 7.7 µM (active) | 6.68 µM (active) and 4.86 µM (active) | 4.25 µM (active) and 4.36 µM (active) | – | – | 11.9 µM (active) and 10.9 µM (active) | – | – |
| CCc1oc2ccccc2c1C(=O)c1cc(Br)c(O)c(Br)c1 | – | – | – | inactive | – | inactive | inactive | inactive | – |
| O=c1[nH]sc2ccccc12 | 0.433 µM (active) | 0.433 µM (active) | – | 24.5 µM (active) | – | – | – | – | – |
| CCCCN1C(=O)[C@@H]([C@H](O)C2CCCCC2)NC(=O)C12CCN(Cc1ccc(Oc3ccc(C(=O)O)cc3)cc1)CC2 | 61.1 µM (active) | – | 15.4 µM (active) | – | – | – | inactive | – | – |
| Cc1ccc2oc(CN(Cc3ccccc3)C(=O)Nc3c(F)cc(F)cc3F)c(-c3ccc(Cl)cc3)c2c1 | 18.7 µM (active) | 13.3 µM (active) | – | – | – | – | inactive | – | – |
| CC(C)(C)c1ccc(C(=O)CCCN2CCC(OC(c3ccccc3)c3ccccc3)CC2)cc1 | 4.22 µM (active) | 5.31 µM (active) | – | inactive | – | – | inactive | – | – |
| CCN(CC)CCNC(=O)c1c(C)[nH]c(/C=C2\C(=O)Nc3ccc(F)cc32)c1C | 5.96 µM (active) | 9.44 µM (active) | 7.5 µM (active) | inactive | – | – | inactive | – | – |
| Oc1ccc(N=Nc2ccccc2)cc1 | – | 61.9 µM (active) | – | – | – | inactive | – | inactive | – |
| CCCCC(CC)COC(=O)c1ccccc1C(=O)O (stereo not given) | – | – | – | inactive | – | – | – | – | – |
| CN(C)c1ccc(SC#N)cc1 | 27.3 µM (active) | 30.6 µM (active) | – | inactive | – | – | inactive | – | – |

| Compound | Potency [1] | Potency [2] | Potency [3] | Potency [4] | Potency [5] | Potency [6] | Potency [7] | Potency [8] | Potency [9] |
| --- | --- | --- | --- | --- | --- | --- | --- | --- | --- |
| CCCCCCCCS(=O)C(C)Cc1ccc2c(c1)OCO2 (stereo not given) | – | 69.9 µM (active) | 69.9 µM (active) | – | – | inactive | – | – | inactive |
| Cn1cc(C(=O)[C@@H]2CCc3nc[nH]c3C2)c2ccccc21 | inactive | inactive | – | inactive | – | – | inactive | – | – |
| NC(=O)N1C(=O)C(C(=O)c2cc(Cl)cs2)c2cc(F)c(Cl)cc21 (stereo not given) | – | – | 61.1 µM (active) | inactive | – | inactive | – | inactive | – |
| CC(C)c1ccc2c(c1)CC[C@H]1[C@](C)(CN)CCC[C@]21C | 5.45 µM (active) | 6.11 µM (active) | – | 21.9 µM (active) | – | – | 24.3 µM (active) | – | – |
| CCCCC(CC)COP(=O)(O)OCC(CC)CCCC (stereo not given) | – | inactive | – | inactive | – | – | inactive | – | – |
| CC1=NC(C)OC1C (stereo not given) | – | inactive | inactive | inactive | – | inactive | inactive | – | – |
| CC(C)OC(=O)c1cc2c(OCC(O)CNC(C)(C)C)cccc2[nH]1 (stereo not given) | 23.7 µM (active) | – | – | inactive | inactive | inactive | inactive | inactive | – |
| N=C1N=C(N)c2ccccc21 | 17.2 µM (active) | 17.2 µM (active) | 17.2 µM (active) | – | – | – | inactive | – | – |
| CCCCCCCCn1sc(Cl)c(Cl)c1=O | 0.433 µM (active) | – | 0.686 µM (active) | 6.16 µM (active) | – | – | inactive | – | – |
| OCc1c[nH]c2ccccc12 | 30.6 µM (active) | 51.4 µM (active) | 64.8 µM (active) | – | – | inactive | – | – | – |
| CSc1ccc(/C=C2/C(C)=C(CC(=O)O)c3cc(F)ccc32)cc1 | inactive | inactive | inactive | – | inactive | inactive | inactive | inactive | – |
| C[n+]1cc2c3c(ccc2c2ccc4cc5c(cc4c21)OCO5)OCO3 | 1.5 µM (active) | 2.11 µM (active) | 1.5 µM (active) | – | – | inactive | 26.6 µM (active) | 18.8 µM (active) | – |
| Cc1cc(O)c2ccccc2c1O | 29.8 µM (active) | – | 29.8 µM (active) | inactive | inactive | inactive | inactive | inactive | – |
| CSc1ccc2c(c1)C(N1CCN(C)CC1)Cc1ccccc1S2 (stereo not given) | 5.96 µM (active) | 6.68 µM (active) | 9.44 µM (active) | – | – | – | inactive | – | – |
| C=C(C)C(=O)OCC(O)COc1ccc(C(C)(C)c2ccc(OCC(O)COC(=O)C(=C)C)cc2)cc1 (stereo not given) | 5.45 µM (active) | 6.86 µM (active) | 6.86 µM (active) | 24.5 µM (active) | – | – | 21.7 µM (active) | – | – |
| CN(C)C(=O)C1(N2CCCCC2)CCN(CC[C@@]2(c3ccc(Cl)c(Cl)c3)CN(C(=O)c3ccccc3)CCO2)CC1 | 7.19 µM (active) | 8.07 µM (active) | – | 16.2 µM (active) | – | inactive | 50.9 µM (active) | 28.6 µM (active) | – |
| CCCCCCCCCCCCc1ccc(O)cc1 | 10.9 µM (active) | 7.7 µM (active) | 12.2 µM (active) | 34.7 µM (active) | – | – | 54.5 µM (active) | – | – |
| CC1(C)CCC(C)(C)c2cc(C(=O)Nc3ccc(C(=O)O)cc3)ccc21 | 24.3 µM (active) | 19.3 µM (active) | 21.7 µM (active) | – | 49 µM (active) | inactive | – | – | inactive |
| CCN(C(=O)c1cc(C)cc(OC[C@H](C)Nc2ccncc2)c1)C(C)C | 19.1 µM (active) | 19.1 µM (active) | – | inactive | – | – | inactive | – | – |
| CCc1cc(Cc2cc(CC)c(N)c(CC)c2)cc(CC)c1N | 61.1 µM (active) | 61.1 µM (active) | 54.5 µM (active) | inactive | – | – | inactive | – | – |
| ON=C1CCCC1 | inactive | inactive | – | inactive | inactive | inactive | – | inactive | inactive |

Source: PubChem BioAssay (Tox21)
